Reference: PubChem BioAssay
The other results are listed elsewhere or left out. Activity calls are given as the source filed them.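 How the source made its calls, unless noted: active means mean inhibition above about 50% in the one-dose retest (limit read from the data); inactive means the rest.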

Legend:
[1] = cytotoxicity in PPC-1 cells, confirmation, cytotoxicity control for TRAIL apoptosis potentiator project, cell-based, ATP content luminescence (AID 1447;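 active means reconfirmed compounds whose average cytotoxicity reaches 50% or more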;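 further: 0% = DMSO-treated cells and 100% = wells holding medium but no cells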); details: PPC-1 viability, ATPlite luminescence, overnight; at 5 µM; stronger effect = higher value
[2] = Peg3 promoter reporter inhibitors, retest, confirmation, cell-based, HeLa, luciferase reporter, single concentration (AID 602417;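 active means at 20 µM dose, 40% or more inhibition averaged across four replicates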); details: HeLa PEG-Prom luciferase reporter, luminescence, overnight; at 20 µM; stronger effect = higher value
[3] = biological target: COP9 signalosome complex subunit 5 (Homo sapiens) (UniProt Q92905); experiment: Csn5 deneddylation inhibitors, confirmation, biochemical, fluorescence polarization, single concentration, SCF-Nedd8OG substrate (AID 720654; in the data active means inhibition above about 50%;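 further: 0% = DMSO with enzyme and 100% = no enzyme wells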); details: Csn5 deneddylation of SCF-Nedd8OG, 90 min, at 16.6 µM, stronger effect = higher value
COP9 signalosome complex subunit 5 (Homo sapiens), sequence (Q92905 whole entry, looked up, one chain of several): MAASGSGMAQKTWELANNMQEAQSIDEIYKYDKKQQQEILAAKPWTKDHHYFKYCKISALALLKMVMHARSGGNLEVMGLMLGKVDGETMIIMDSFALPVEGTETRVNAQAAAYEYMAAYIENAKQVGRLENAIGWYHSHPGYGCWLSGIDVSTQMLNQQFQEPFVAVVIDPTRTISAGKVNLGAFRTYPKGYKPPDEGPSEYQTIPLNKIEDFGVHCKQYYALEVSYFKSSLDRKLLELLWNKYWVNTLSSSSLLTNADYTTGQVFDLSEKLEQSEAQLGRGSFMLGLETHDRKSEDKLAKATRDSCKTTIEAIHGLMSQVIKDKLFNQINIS

[4] = biological target: 72 kDa type IV collagenase (Homo sapiens) (UniProt P08253); experiment: MMP-2 protease inhibition counter-screen, confirmation, counter-screen for CSN deneddylation inhibitor project, biochemical, fluorescence, single concentration (AID 720655;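 active means corrected plate-normalized z-score of 5 or more, or -5 or less, or inhibition of 15% or more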;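 further: plate controls were DMSO wells with enzyme for no effect and buffer wells lacking MMP-2 for full effect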); details: recombinant MMP-2, FRET substrate fluorescence, 60 min; at 16.6 µM
72 kDa type IV collagenase (Homo sapiens), sequence (P08253 whole entry, looked up): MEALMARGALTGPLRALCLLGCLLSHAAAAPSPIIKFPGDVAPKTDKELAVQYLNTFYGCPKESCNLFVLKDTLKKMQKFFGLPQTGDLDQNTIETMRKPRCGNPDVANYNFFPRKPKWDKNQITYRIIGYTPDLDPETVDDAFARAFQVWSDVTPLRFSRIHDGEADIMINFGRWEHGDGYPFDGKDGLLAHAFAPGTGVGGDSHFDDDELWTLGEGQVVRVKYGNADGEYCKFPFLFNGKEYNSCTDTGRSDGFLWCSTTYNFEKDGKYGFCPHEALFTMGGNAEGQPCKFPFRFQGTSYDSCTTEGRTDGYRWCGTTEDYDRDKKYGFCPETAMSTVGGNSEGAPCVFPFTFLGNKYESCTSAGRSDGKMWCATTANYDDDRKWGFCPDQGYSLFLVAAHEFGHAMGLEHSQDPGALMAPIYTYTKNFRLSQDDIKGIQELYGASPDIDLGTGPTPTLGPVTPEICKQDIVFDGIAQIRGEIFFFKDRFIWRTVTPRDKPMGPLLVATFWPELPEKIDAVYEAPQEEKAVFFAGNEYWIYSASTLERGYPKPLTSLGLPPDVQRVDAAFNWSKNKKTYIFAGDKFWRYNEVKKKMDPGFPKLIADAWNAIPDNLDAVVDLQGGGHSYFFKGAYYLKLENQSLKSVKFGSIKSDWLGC

Prothrombin (Bos taurus) = Prothrombin (Bos taurus) (UniProt P00735); experiment: bovine thrombin inhibition counter-screen, confirmation, counter-screen for CSN deneddylation inhibitor project, biochemical, fluorescence polarization, single concentration (AID 720656;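 active means inhibition at or above a set limit, with a fluorescence interference ratio between 0.5 and a set maximum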); details: bovine thrombin cleavage of Ub4-pepOG, at 16.6 µM, stronger effect = higher value
Prothrombin (Bos taurus), sequence (P00735 whole entry, looked up): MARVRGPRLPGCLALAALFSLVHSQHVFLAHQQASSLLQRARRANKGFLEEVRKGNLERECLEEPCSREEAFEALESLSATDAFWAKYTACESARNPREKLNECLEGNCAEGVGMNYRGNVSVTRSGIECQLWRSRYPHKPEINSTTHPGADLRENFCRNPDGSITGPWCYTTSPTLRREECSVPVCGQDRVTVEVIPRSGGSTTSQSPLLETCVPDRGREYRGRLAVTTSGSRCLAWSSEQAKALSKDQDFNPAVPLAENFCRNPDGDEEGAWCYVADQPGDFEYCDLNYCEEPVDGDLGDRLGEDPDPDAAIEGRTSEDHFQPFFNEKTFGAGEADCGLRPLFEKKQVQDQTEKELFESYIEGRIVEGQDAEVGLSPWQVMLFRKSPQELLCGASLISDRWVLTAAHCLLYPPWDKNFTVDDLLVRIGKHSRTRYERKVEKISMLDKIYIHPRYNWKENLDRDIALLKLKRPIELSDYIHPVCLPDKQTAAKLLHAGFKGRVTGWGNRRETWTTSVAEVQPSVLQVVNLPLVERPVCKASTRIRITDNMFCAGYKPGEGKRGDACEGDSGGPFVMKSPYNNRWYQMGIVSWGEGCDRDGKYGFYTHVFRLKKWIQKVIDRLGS

PEG-3 [5] = biological target: PEG-3 (UniProt Q6IN02); experiment: Peg3 promoter luciferase inhibitors, potency, dose response, cell-based, HeLa, CREF/GAPDH counter-screen panel (AID 624167); details: CREF/GAPDH counter-screens; HeLa PEG-Prom luciferase reporter, overnight, run 1, dose range 1, at 100 µM (top of the series) unless noted
PEG-3, sequence (Q6IN02 whole entry, looked up): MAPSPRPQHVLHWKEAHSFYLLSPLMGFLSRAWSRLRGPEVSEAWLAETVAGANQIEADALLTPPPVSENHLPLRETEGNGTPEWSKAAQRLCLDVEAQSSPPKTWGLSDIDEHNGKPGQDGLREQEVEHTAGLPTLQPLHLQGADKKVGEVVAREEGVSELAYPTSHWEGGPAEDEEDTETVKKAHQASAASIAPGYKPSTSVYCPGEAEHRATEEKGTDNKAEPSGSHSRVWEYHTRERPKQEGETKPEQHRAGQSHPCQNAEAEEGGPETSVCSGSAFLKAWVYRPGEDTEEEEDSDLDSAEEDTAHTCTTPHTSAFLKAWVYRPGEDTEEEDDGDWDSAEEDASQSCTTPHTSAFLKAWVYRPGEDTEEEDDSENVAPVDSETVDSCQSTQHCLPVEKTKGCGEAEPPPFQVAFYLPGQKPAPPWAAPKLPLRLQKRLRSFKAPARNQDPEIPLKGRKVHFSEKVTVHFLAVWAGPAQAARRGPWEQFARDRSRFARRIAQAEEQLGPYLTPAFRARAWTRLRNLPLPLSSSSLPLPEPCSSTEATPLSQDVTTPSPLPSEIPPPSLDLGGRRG

PEG-3 [6] = biological target: PEG-3 (UniProt Q6IN02); experiment: as above; details: CREF/GAPDH counter-screens; HeLa PEG-Prom luciferase reporter, overnight, run 2, dose range 1, at 100 µM (top of the series) unless noted
Rat fibroblasts (CREF) [7] = experiment: as above; details: CREF/GAPDH counter-screens; run 1, dose range 1, at 100 µM (top of the series)
Rat fibroblasts (CREF) [8] = experiment: as above; details: CREF/GAPDH counter-screens; run 2, dose range 1, at 100 µM (top of the series)
[9] = HIF-2a reporter inhibitor retest, confirmation, luminescence, 786-0 RCC cells (AID 651580;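 active means mean inhibition across four replicates of at least 40 percent at the single tested concentration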); details: HIF-2a luciferase reporter luminescence, overnight, at 18.8 µM, stronger effect = higher value
[10] = HIF-1a luciferase reporter signal reduction – MiaPaCa-2 cells, single concentration, counter-screen for HIF-2a inhibitor project, confirmation (AID 651589;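 active means mean inhibition of the reporter signal across four replicates at the single tested dose of 50% or more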); details: MiaPaCa-2 HIF-1a luciferase reporter, desferoxamine, overnight; at 18.8 µM; stronger effect = higher value
[11] = biological target: Sentrin-specific protease 8 (Homo sapiens) (UniProt Q96LD8); experiment: SENP8 protease inhibitors, retest, confirmation, biochemical, luminescence, single concentration (AID 488912;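 active means mean inhibition across replicates above about 50%, limit read from the data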); details: Recombinant SENP8, Z-RLRGG-aminoluciferin luminescence, 60 min; at 12.5 µM; stronger effect = higher value
Sentrin-specific protease 8 (Homo sapiens), sequence (Q96LD8 whole entry, looked up): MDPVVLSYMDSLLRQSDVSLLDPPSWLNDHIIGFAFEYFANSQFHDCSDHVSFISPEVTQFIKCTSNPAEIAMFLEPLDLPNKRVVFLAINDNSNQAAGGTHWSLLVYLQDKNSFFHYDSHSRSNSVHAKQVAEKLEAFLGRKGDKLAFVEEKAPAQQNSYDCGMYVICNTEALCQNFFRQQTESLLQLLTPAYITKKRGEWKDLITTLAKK

[12] = biological target: Sentrin-specific protease 6 (Homo sapiens) (UniProt Q9GZR1); experiment: SENP6 protease inhibitors, confirmation, biochemical, luminescence, single concentration (AID 488915); details: recombinant SENP6, Z-RLRGG-aminoluciferin luminescence; at 12.5 µM; stronger effect = higher value
Sentrin-specific protease 6 (Homo sapiens), sequence (Q9GZR1 628-1112 limits assumed): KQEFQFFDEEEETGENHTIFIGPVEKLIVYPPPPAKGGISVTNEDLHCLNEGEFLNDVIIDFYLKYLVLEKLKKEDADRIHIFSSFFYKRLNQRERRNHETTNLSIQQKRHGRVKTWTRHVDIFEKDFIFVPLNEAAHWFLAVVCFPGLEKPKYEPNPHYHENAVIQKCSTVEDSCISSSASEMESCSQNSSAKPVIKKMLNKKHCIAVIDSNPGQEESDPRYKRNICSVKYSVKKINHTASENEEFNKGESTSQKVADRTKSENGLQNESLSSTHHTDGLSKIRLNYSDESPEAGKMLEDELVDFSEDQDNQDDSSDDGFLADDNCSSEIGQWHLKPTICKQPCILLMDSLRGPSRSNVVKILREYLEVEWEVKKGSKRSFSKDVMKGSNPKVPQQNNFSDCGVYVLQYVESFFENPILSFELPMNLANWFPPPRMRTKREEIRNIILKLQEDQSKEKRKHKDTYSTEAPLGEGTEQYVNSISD

[13] = biological target: Sentrin-specific protease 7 (Homo sapiens) (UniProt Q9BQF6); experiment: SENP7 protease inhibitors, retest, confirmation, biochemical, luminescence, single concentration (AID 488917); details: recombinant SENP7, Z-RLRGG-aminoluciferin luminescence, 40 min; at 12.5 µM; stronger effect = higher value
Sentrin-specific protease 7 (Homo sapiens), sequence (Q9BQF6 706-1050 limits assumed): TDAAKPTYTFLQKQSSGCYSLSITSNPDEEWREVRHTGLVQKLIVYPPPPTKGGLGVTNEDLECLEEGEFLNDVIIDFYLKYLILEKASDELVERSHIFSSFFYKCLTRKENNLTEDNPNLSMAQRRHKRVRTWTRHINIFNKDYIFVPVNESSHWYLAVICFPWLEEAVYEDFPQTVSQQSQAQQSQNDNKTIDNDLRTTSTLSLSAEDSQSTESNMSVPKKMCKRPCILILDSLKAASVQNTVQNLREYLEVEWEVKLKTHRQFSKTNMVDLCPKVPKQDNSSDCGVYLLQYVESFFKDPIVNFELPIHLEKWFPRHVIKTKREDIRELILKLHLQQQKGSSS

Caspase-3 (Homo sapiens) = Caspase-3 (Homo sapiens) (UniProt P42574); experiment: caspase-3 protease inhibitors, confirmation, selectivity assay for SENP inhibitor project, biochemical, single concentration (AID 488918;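 active means mean inhibition above about 50%, limit read from the data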;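 further: plate controls were enzyme with DMSO for no effect and wells without caspase-3 for full effect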); details: purified caspase-3, Z-DEVD-aminoluciferin luminescence, 60 min; at 12.5 µM; stronger effect = higher value
Caspase-3 (Homo sapiens), sequence (P42574 28-227 limits assumed): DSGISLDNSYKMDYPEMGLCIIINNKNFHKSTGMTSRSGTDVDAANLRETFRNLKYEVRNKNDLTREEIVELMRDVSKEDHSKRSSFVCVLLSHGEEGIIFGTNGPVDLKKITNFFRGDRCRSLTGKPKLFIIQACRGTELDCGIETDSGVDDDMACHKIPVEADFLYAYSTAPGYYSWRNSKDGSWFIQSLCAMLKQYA

[14] = luciferase luminescence interference by compounds, confirmation, artefact control for SENP inhibitor project, biochemical, single concentration, SENP8 reaction pre-completed (AID 488919;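 active means mean inhibition above about 50% when retested at one dose, limit read from the data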;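 further: plate controls were DMSO wells with completed reaction for no effect and substrate without enzyme for full effect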); details: Pre-incubated SENP8/Z-RLRGG-aminoluciferin, at 12.5 µM, stronger effect = higher value
[15] = inhibition of Brca1/Bard1 split-luciferase complementation, confirmation, counter-screen for Mdm2/MdmX interaction inhibitor project, luminescence, single concentration (AID 504668; call rule not given here); details: Brca1/Bard1 bimolecular luciferase complementation counterscreen, at 8 µM, stronger effect = higher value
[16] = biological target: Tumor necrosis factor receptor superfamily member 10B (Homo sapiens) (UniProt O14763); experiment: caspase-8 TRAIL sensitization, hit retest, confirmation, cell-based, NB7+caspase-8, with/without TRAIL, luminescence panel (AID 651596; in the data active means activity above about 50%); details: NB7 neuroblastoma + caspase-8, TRAIL sensitization, luminescence viability, with TRAIL, mean of runs, at 10 µM, stronger effect = higher value
Tumor necrosis factor receptor superfamily member 10B (Homo sapiens), sequence (O14763 whole entry, looked up): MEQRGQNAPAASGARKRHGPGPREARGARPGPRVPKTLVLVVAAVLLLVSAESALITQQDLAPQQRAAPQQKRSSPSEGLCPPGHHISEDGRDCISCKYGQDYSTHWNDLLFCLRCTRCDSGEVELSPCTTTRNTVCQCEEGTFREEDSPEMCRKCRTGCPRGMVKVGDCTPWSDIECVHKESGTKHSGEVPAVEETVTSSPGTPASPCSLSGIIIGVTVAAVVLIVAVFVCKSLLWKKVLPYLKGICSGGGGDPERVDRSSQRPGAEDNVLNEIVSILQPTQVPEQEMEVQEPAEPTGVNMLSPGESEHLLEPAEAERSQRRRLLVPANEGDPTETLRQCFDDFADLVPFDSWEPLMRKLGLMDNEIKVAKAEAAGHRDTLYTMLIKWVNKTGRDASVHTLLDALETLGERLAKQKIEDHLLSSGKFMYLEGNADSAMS

[17] = as above; details: NB7 neuroblastoma + caspase-8, without TRAIL, luminescence viability, without TRAIL, mean of runs, at 10 µM
[18] = PMA/ionomycin-induced NF-kB reporter inhibitors, Jurkat retest, confirmation, T-cell NF-kB inhibitor project, cell-based, luminescence, single concentration (AID 435020;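 active means inhibition reaching about 45% at 4 µM in either replicate, limit read from the data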;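 further: plate controls were PMA/ionomycin stimulated DMSO wells for no effect and unstimulated DMSO wells for full effect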); details: Jurkat NF-kB luciferase, 16 h, at 4 µM, stronger effect = higher value
[19] = biological target: Protein Mdm4 (Homo sapiens) + E3 ubiquitin-protein ligase Mdm2 (Homo sapiens) (UniProt O15151+Q00987); experiment: retested Mdm2-MdmX interaction blockers, confirmation, cell-based, luminescence, single concentration, set 2 (AID 504601;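 active means mean inhibition of the luminescence signal across two replicates at or above 26 percent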); details: SaOS-2 split-luciferase Mdm2/MdmX complementation, at 8 µM, stronger effect = higher value
Protein Mdm4 (Homo sapiens) + E3 ubiquitin-protein ligase Mdm2 (Homo sapiens), sequence (O15151 whole entry, looked up): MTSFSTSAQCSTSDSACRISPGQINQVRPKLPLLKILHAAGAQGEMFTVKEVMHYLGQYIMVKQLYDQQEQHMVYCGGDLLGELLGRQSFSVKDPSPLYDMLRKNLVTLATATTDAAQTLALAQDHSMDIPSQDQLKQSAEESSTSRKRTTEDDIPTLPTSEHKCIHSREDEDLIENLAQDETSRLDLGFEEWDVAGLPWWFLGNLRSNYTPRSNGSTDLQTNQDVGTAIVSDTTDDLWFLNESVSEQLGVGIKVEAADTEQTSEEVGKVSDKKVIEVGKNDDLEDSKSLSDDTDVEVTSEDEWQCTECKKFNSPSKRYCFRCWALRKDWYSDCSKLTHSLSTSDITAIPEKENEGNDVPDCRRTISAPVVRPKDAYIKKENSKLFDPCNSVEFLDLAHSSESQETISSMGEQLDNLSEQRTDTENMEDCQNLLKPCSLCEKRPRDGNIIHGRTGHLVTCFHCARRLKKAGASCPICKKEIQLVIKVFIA
Protein Mdm4 (Homo sapiens) + E3 ubiquitin-protein ligase Mdm2 (Homo sapiens), sequence (Q00987 whole entry, looked up): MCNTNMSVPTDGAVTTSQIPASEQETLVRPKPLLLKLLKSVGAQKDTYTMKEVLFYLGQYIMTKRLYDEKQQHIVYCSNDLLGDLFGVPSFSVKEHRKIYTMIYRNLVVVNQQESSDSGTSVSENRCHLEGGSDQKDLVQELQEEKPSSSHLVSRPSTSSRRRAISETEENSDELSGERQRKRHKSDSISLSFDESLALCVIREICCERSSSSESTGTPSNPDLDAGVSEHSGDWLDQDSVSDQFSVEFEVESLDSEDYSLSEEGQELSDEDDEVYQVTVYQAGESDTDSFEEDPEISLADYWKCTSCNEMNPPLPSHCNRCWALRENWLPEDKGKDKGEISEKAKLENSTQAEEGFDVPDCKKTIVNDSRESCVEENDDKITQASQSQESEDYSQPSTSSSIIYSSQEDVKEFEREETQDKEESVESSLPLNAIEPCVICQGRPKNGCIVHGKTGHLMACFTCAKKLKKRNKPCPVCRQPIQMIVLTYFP

[20] = inhibitors of PAF-induced NF-kB signaling, retest, confirmation, cell-based, GFP fluorescence, single concentration (AID 602472; in the data active means inhibition above about 40%;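 further: stimulus PAF is a Pseudomonas aeruginosa filtrate and not platelet activating factor; plate controls were DMSO wells with stimulus for no effect and unstimulated DMSO wells for full effect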); details: KKLEB CF airway cells, overnight, at 5 µM, stronger effect = higher value

In the case of `CCC(C)Cn1c(O)cc2nn(-c3nc4ccccc4s3)c(=O)c-2c1C` (centres undefined), the cytotoxicity [1] was 53.8% (active), the inhibition [2] was 94.5% (active) and the inhibition [3] was 102% (active). For the same compound, the inhibition [4] was 16% (active), the inhibition (Prothrombin (Bos taurus)) was -1.66% (inactive) and the inhibition (PEG-3 [5]) was 99%. The inhibition (PEG-3 [6]) was 101%, the inhibition (Rat fibroblasts (CREF) [7]) was 72.9% and the inhibition (Rat fibroblasts (CREF) [8]) was 68.7%.

For `Clc1ccc2nc(-c3ccccc3)nc(C(Cl)Cl)c2c1`, the cytotoxicity [1] was 76.5% (active), the inhibition [9] was -30.4% (inactive) and the inhibition [10] was 104% (active).

In the case of `Cc1ccc(-c2cn3cc(C)ccc3n2)cc1`, the cytotoxicity [1] was 85.8% (active), the inhibition [11] was 54.3% (active) and the inhibition [12] was 91.7% (active). The inhibition [13] was 101% (active), the inhibition (Caspase-3 (Homo sapiens)) was 95% (active) and the inhibition [14] was 39.4% (inactive). For the same compound, the inhibition [15] was 29% (active), the inhibition [2] was 82% (active) and the inhibition (PEG-3 [5]) was 96.6%. For the same compound, the inhibition (PEG-3 [6]) was 96.4%, the inhibition (Rat fibroblasts (CREF) [7]) was 98.1% and the inhibition (Rat fibroblasts (CREF) [8]) was 96.8%.

With `O=c1oc(/C=C/c2ccccc2)nc2ccccc12` the cytotoxicity [1] was 57.5% (active), the activity [16] was 76.2% and the activity [17] was 79.7%.

In the case of `COc1cc(C(=O)NN(CCC#N)C2=NS(=O)(=O)c3ccccc32)cc(OC)c1OC`, the inhibition [18] was -119% (inactive).

With `CC(=O)c1sc(NC(=O)c2ccc(C)cc2)nc1C` the cytotoxicity [1] was 52.3% (active), the inhibition [11] was -24.9% (inactive) and the inhibition [12] was -17.1% (inactive). The inhibition [13] was 3.1% (inactive), the inhibition (Caspase-3 (Homo sapiens)) was 6% (inactive) and the inhibition [14] was -5.6% (inactive). The activity [16] was 68.5% and the activity [17] was 68.1%.

With `Cc1ccccc1Nc1nc(N)nc(CSc2ccccc2)n1` the inhibition [18] was -82.8% (inactive).

In the case of `COc1cc(/C=N/O)ccc1OCc1ccc([N+](=O)[O-])cc1`, the inhibition [18] was -119% (inactive).

In the case of `Cn1c(=NC(=O)c2cnccn2)sc2ccccc21`, the cytotoxicity [1] was 50.8% (active), the activity [16] was 57.3% and the activity [17] was 53.5%.

For `COc1cccc(/C=C/c2ccc3ccccc3n2)c1OC(C)=O`, the cytotoxicity [1] was 74.4% (active), the activity [16] was 67.2% and the activity [17] was 60.8%.

In the case of `COc1ccc(-c2csc(-c3cccs3)n2)cc1OC`, the inhibition [18] was -54.3% (inactive).

For `Cc1ccc(NC(=O)c2csc3c2CCCC3)cc1`, the inhibition [18] was -157% (inactive).

With `COc1cc(SC)ccc1C(=O)Nc1cc(C)ccn1` the cytotoxicity [1] was 53.4% (active), the inhibition [11] was 39.8% (inactive) and the inhibition [12] was 40.9% (inactive). For the same compound, the inhibition [13] was 78.8% (active), the inhibition (Caspase-3 (Homo sapiens)) was 43.8% (inactive) and the inhibition [14] was 51% (active).

In the case of `O=C(Nc1ccccc1Cl)/C(Cl)=C(\Cl)S(=O)c1ccccc1` (centres undefined), the inhibition [18] was 59.8% (active).

With `O=C(Nc1ccc(NC(=O)c2cccs2)cn1)c1ccco1` the cytotoxicity [1] was 42.1% (inactive), the activity [16] was 63.1% and the activity [17] was 71.5%.

In the case of `COc1ccc(-c2nc(-c3ccccc3)no2)c(OC)c1`, the cytotoxicity [1] was 69.6% (active), the inhibition [11] was 97.4% (active) and the inhibition [12] was 100% (active). The inhibition [13] was 103% (active), the inhibition (Caspase-3 (Homo sapiens)) was 98.1% (active) and the inhibition [14] was 98.1% (active). It also gave an activity [16] of 82.3% and an activity [17] of 80.7%.

With `O=C(Oc1ccc(-c2nc(-c3ccccn3)no2)cc1)c1ccccc1` the cytotoxicity [1] was 44.9% (inactive), the inhibition [11] was 4.5% (inactive) and the inhibition [12] was 23.1% (inactive). For the same compound, the inhibition [13] was 2.6% (inactive), the inhibition (Caspase-3 (Homo sapiens)) was 14.5% (inactive) and the inhibition [14] was 2.6% (inactive).

With `Clc1ccc(-c2cc(-c3ccccn3)on2)c(Cl)c1` the cytotoxicity [1] was 89.7% (active), the inhibition [11] was 94.7% (active) and the inhibition [12] was 95.8% (active). For the same compound, the inhibition [13] was 102% (active), the inhibition (Caspase-3 (Homo sapiens)) was 94.9% (active) and the inhibition [14] was 32.9% (inactive).

In the case of `O=C(Nc1ccc(CSc2ccccc2)cc1)c1ccc(CN2CCOCC2)cc1`, the inhibition [18] was 62.3% (active).

For `O=C(/C=C/c1ccc(Cl)c([N+](=O)[O-])c1)c1ccc(O)cc1`, the cytotoxicity [1] was 4.1% (inactive), the inhibition [19] was 103% (active) and the inhibition [2] was 98.9% (active). The inhibition [20] was -37.9% (inactive), the inhibition [9] was 20.2% (inactive) and the inhibition [10] was 105% (active). The inhibition (PEG-3 [5]) was 102%, the inhibition (PEG-3 [6]) was 99.1% and the inhibition (Rat fibroblasts (CREF) [7]) was 99.1%. It also gave an inhibition (Rat fibroblasts (CREF) [8]) of 98.7%.

For `COc1ccc(CS(=O)/C(Cl)=C(/Cl)C(=O)Nc2ccc(OC)nc2)cc1` (centres undefined), the inhibition [18] was 95.7% (active).

With `O=C(NC(Nc1nc2ccc([N+](=O)[O-])cc2s1)(C(F)(F)F)C(F)(F)F)c1ccccc1` the inhibition [18] was 80.7% (active).

With `COc1cc(N=Cc2c(O)[nH]c3ccccc23)cc(OC)c1OC` the inhibition [18] was -14% (inactive).

In the case of `Cc1ccc(-c2nc3ccccc3[nH]2)cc1N`, the cytotoxicity [1] was 49.3% (inactive), the inhibition [11] was 91.6% (active) and the inhibition [12] was 92% (active). The inhibition [13] was 102% (active), the inhibition (Caspase-3 (Homo sapiens)) was 96.7% (active) and the inhibition [14] was 92.3% (active).

For `COc1ccc(-c2cn3ccc(C)cc3n2)cc1`, the cytotoxicity [1] was 89.4% (active), the inhibition [11] was -5.4% (inactive) and the inhibition [12] was 88.1% (active). For the same compound, the inhibition [13] was 99.5% (active), the inhibition (Caspase-3 (Homo sapiens)) was 95.2% (active) and the inhibition [14] was 91.2% (active). It also gave an activity [16] of 82.7% and an activity [17] of 81.1%.
